The supplement of paper PMC9948646

Each compound was assayed on gramicidin D channels in DC22:1PC lipid vesicles (bilayer-modifying potency) (assay: initial Tl+ fluorescence quench rate relative to no-drug control (NormRate, gramicidin monomer-dimer shift) (ratio (fold of control)); higher = stronger bilayer-modifying effect (equilibrium shifted toward conducting dimers), active = 1.5 or more). Conditions: 10 µM; lipid concentration 50 µM; temperature: 25 °C.
Description: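 Stopped-flow fluorescence quench assay: ANTS-loaded DC22:1PC large unilamellar vesicles doped with gramicidin D (1:2000), 50 µM lipid, equilibrated 10 min with 10 µM drug (0.1% DMSO), mixed with Tl+ quench buffer at 25°C. Initial quench rate (Tl+ influx) was fitted with a modified stretched exponential and normalised to the no-drug control rate (NormRate); duplicates from two independent LUV preparations (triplicates for 7 drugs).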

Initial Tl+ fluorescence quench rate, active:
CC(C)(C)c1cnc(NC(=O)c2ccccc2O)s1 2.31, FC(F)(F)c1cccc(-c2nc3c(NCc4ccncc4)nccc3[nH]2)c1 1.76, CC1=NN(c2nc3ccccc3s2)C(=O)[C@@H]1Cc1cccc2ccccc12 2.18, c1ccc(Oc2ccc(-c3cncc(-c4ccc5[nH]ccc5c4)n3)cc2)cc1 1.69, CCOc1ccccc1N[C@H](C)C(=O)Nc1cc(C(F)(F)F)ccc1N1CCOCC1 1.72, C[C@H](c1ccc2c(c1)CCCC2)N(C)c1ncc2c(N)nc(N)nc2n1 2.15, O=S(=O)(c1ccc(Cl)cc1)N1CCN(C(=S)NCc2ccco2)CC1 1.54, Cc1noc(C)c1C(=O)N1CCC[C@@H](c2[nH]c3c(C)cccc3c2-c2ccncc2)C1 1.73, O=C1N(Cc2cc3ccccc3s2)C[C@H]2CN(Cc3ccccc3)CCN12 2.35, CC(C)=CCC/C(C)=C\CNCCN[C@H]1[C@@H]2C[C@H]3C[C@@H](C2)C[C@@H]1C3 1.66, Cc1nc(-c2ccccn2)nc(N2CC[C@@H](Cc3ccccc3)C2)c1Cl 3.57

Initial Tl+ fluorescence quench rate, inactive:
COc1ccc(-c2onc(C(F)(F)F)c2-c2ccc(Cl)cc2)c(O)c1 1.38, Cc1cc(Nc2ccncc2)n2nc(C)c(-c3ccccc3Cl)c2n1 1.03, O=C(Nc1nnc(-c2ccc(Cl)s2)o1)c1ccc(Cl)s1 1.27, CN1CCN(c2nccc3nc(-c4ccc(F)c(F)c4)[nH]c23)CC1 1.11, CCc1nc2ccc(Cl)cn2c1C(=O)NCc1ccc(N2CCC(c3ccc(OC(F)(F)F)cc3)CC2)cc1 1.09, CN1CCCN([C@H](c2ccccc2)c2ccc(Cl)cc2)CC1 1.43, CC(C)(C)c1cc(C(=O)Nc2cccnc2)cc(C(=O)Nc2cccnc2)c1 1.39, Nc1ncnc2c1c(Cc1cccc3ccccc13)nn2CC1CCNCC1 1.15, COc1ccccc1OCCCCn1c(C2CC2)nc2ccccc21 1.18, Nc1ccc(C(=O)Nc2ccc(-c3nc4ccccc4o3)cc2)cc1 1.1, CCN(CC)CCCN1CCN(C(=O)c2cccc(-c3noc(C(F)(F)F)n3)c2)CC1 1.25, Cc1cc(Cl)ccc1NC(=O)CCc1ccc(S(=O)(=O)NCC(C)C)cc1 1.42, Cc1nnc(NC(=O)c2cn(-c3ccccc3)nc2-c2ccccc2C)o1 1.02, Nc1ncnc2c1c(-c1cnc3ccccc3c1)nn2CC1CCNCC1 1.07, c1cc(C2=NCCN2)cc(-c2cc(-c3ccc(C4=NCCN4)cc3)no2)c1 1.17, COc1ccc(-c2nc(-c3cccc(NC(=O)Cc4ccc(F)cc4)c3)no2)cc1OC 1.47, Cc1cc(NCC(C)C)c2n[nH]c(-c3ccccc3)c2n1 1.11, Cc1cc(C)nc(-n2nc(C)cc2Nc2ccccc2)n1 1.32, Brc1c(-c2ccc3c(c2)OCO3)nc2ncccn12 1.12, O=C(Nc1cnc2ccccc2c1)c1cccc(-n2cnnn2)c1 1.26, CCc1c(C)nc(-n2nc(C)cc2NC(=O)c2ccccc2SC)[nH]c1=O 1.2, C[C@H]1C[C@@H]1C(=O)NC1CCN(CC2(c3ccccc3)CCCCC2)CC1 1.06, C[C@H]1c2cccc(O)c2C(=O)C2=C(O)[C@]3(O)C(=O)C(C(N)=O)=C(O)[C@@H](N(C)C)[C@@H]3[C@@H](O)[C@@H]21 1.02, FC(F)(F)c1cnc(Sc2nnc(-c3ccncc3)o2)c(Cl)c1 1.23, O=C(NC1=NCCS1)c1sc2cc(F)ccc2c1Cl 1.06, Nc1ncnc2c1ncn2C[C@@H](O)[C@@H](O)C(=O)O 1.05, O=C(NCc1cc(Cl)cc(Cl)c1)c1c(C(F)(F)F)nc2ccccn12 1.21
